High-throughput results (PubChem BioAssay)
An excerpt weighted towards active compounds, which were near 9.3% of everything screened.
ELG1 DNA repair – inhibitors of ELG1-dependent DNA repair in HEK293T cells; HEK293T ELG1-luciferase reporter, luminescence, 16 h; DNA damage induced by 5-fluorouridine; Potency, µM (doses to about 46.1 µM), without a hit: at the top dose activity change, negative = inhibition, most hits filed as inhibitors; hit rate 2.3% among 330,000; AID 504467; note: % is set by controls: 0 for no effect and ±100 for the full control effect; nearly all actives have a fitted effect of over 55% in size
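Quantitative HTS, concentration-response format. 2,000 cells/well co-treated with 5-fluorouridine and compound, 16 hr in 5% CO2 at 37 °C; ONE-Glo luminescence read after 30 min.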
FLuc counter – counter-screen for miR-21 project: firefly luciferase inhibitors or activators; P08659; purified FLuc, Km substrates, luminescence inhibition; Potency, µM (top dose mostly 57.5 µM), without a hit: at the highest dose activity change, negative = inhibition, actives largely listed as inhibitors; hit rate 6.9% among 360,000;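 note: plate controls were vehicle for no effect and reference inhibitor for full effect; nearly all actives have a fitted effect of over 55% in size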
Target sequence (P08659 whole entry, looked up): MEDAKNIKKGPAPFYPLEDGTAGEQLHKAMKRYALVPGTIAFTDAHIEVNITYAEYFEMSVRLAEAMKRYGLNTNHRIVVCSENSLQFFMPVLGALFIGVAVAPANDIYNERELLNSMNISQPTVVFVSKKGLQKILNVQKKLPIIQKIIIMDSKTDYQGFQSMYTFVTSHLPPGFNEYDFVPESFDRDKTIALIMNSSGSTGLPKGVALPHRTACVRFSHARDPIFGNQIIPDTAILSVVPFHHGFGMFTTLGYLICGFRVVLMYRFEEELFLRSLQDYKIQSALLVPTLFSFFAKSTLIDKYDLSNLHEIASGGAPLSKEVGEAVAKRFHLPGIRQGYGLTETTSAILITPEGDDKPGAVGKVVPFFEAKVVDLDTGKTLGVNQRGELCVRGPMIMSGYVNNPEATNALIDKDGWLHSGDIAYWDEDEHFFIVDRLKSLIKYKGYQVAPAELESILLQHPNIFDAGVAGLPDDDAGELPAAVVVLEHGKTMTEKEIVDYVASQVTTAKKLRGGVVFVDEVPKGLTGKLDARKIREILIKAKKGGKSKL
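Biochemical qHTS of compounds, final roughly 60 µM downward over six points, against 10 nM purified firefly luciferase using Km concentrations of substrates (10 uM D-luciferin, 10 uM ATP) in Tris acetate pH 7.5 buffer; luminescence output.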
NPC1 prom act – activates the NPC1 promoter | Potency, µM (titrated, usually from 9.22 µM), inactives show at the highest dose activation, hits mostly activators | hit rate 2.4% among 320,000 | Huh7 NPC1 promoter luciferase reporter, 24 h; note: % of control where 0% means no effect; nearly all actives have a fitted effect of over 60% in size
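Luminescence from an NPC1 promoter-driven luciferase reporter in stably transfected Huh7 cells was measured after 24 h compound treatment at 37 °C, followed by 10 min ambient incubation with luciferase detection reagent.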
Rab9 promoter act – activates the Rab9 promoter; Huh7 Rab9 promoter-luciferase reporter, luminescence, 24 h; Potency, µM (highest dose often 9.22 µM), inactives show top-dose activation, negative = inhibition, hits mostly activators; hit rate 2.8% among 320,000; note: % of control where 0% means no effect; nearly all actives have a fitted effect of over 60% in size
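Huh7 reporter line, Rab9 promoter upstream of luciferase. Compound exposure 24 h at 37 °C in reduced-serum medium with 10% FBS. Read-out: luminescence.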
SMN2 splice enh – SMN2 splice variant enhancement. HEK293 SMN2-luciferase splicing reporter, luminescence, 30-36 h. hit rate 2.8% among 210,000. Potency, µM (highest dose often 46.1 µM), for inactives: top-dose activity change, positive = activation, actives largely listed as activators; note: % of control where 0% means no effect; nearly all actives have a fitted effect of over 55% in size
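HEK293 cells carry an SMN2 […]–luciferase reporter in which exon 7 inclusion puts luciferase in frame. Cells were plated 10-12 h before compound addition, then incubated 30-36 h at 37C. ONE-Glo luminescence was read; sodium butyrate at 4.5 mM final served as control.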
ELG1 genotox – inducers of genotoxicity in HEK293T ELG1-luciferase cells; HEK293T ELG1-luciferase reporter, luminescence, 16 h; Potency, µM (doses to about 46 µM), without a hit: at the highest dose activity change, positive = activation, usual class: activators; hit rate 1.3% among 330,000; AID 504466; note: % of control where 0% means no effect; nearly all actives have a fitted effect of over 60% in size
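Screening used a luciferase reporter fused to human ELG1 in HEK293T cells. Luminescence was read on a CCD plate imager after 16 hr exposure and 30 min ONE-Glo incubation.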
Numbers without * were called inactive; ? = inconclusive; · = not tested or not shown; [ ] = remark or other dose. Calls come from the whole dose curve; as a rule, active = well fitted curve in the direction sought with a large enough effect; inconclusive = small, poorly fitted or top-dose-only effect, or another doubt; inactive = no such curve, though single readings can be large; an effect the other way counts as inactive or inconclusive. Potency is the fitted concentration of half-maximal effect.

SMILES	ELG1 DNA repair	FLuc counter	NPC1 prom act	Rab9 promoter act	SMN2 splice enh	ELG1 genotox
O=C(CN(c1ccccc1)S(=O)(=O)c1ccccc1)Nc1ccccc1C(=O)NCc1ccco1	?	6%	-6%	-2%	-11%	-4%
CCOC(=O)C1CCN(C(=O)CNC(=O)c2nn(-c3ccc(OC)cc3)c(=O)c3ccccc23)CC1	?	2.7µM*	24%	26%	·	-3%
CC(C)(C)C1C/C(=C/c2ccccn2)C(=O)/C(=C/c2ccccn2)C1 (stereo not given)	?	-8%	-44%	-36%	-88%	-19%
COc1ccc(N=Cc2c(O)c3ccccc3n2C(C)=O)cc1	?	1.1µM*	?	?	·	13%
Cc1cc(NC(=O)c2cc(-c3ccc(C)s3)nc3ccccc23)no1	-4%	?	1%	-2%	-1%	8%
O=C(Nc1ccc(NC(=O)c2cccs2)cc1)c1ccc2c(c1)OCCO2	16%	-7%	-4%	-16%	·	?
Clc1cccc(-c2ccc3ncnc(NCc4ccc5c(c4)OCO5)c3c2)c1	·	-8%	7%	21%	·	·
CC(C)NC(=O)CSc1nc(-c2ccccc2)cs1	?	19µM*	?	2.5µM*	?	17%
CCOc1ccc2nc(/N=C/c3c(C)[nH]n(-c4ccc(C)cc4)c3=O)sc2c1	?	4.8µM*	?	?	14µM*	16%
CN(C)c1ccc(/C=C(\C#N)C(=O)OCC(=O)N(C)C2CCS(=O)(=O)C2)cc1 (stereo not given)	0%	24µM*	-1%	-1%	·	?
C/C(N)=C(/C#N)C(=O)CSc1nnc(-c2ccc3c(c2)OCO3)o1	?	0.27µM*	0.28µM*	0.1µM*	1.1µM*	0.58µM*
CC(CN1CCOCC1)OC(=O)c1ccc2c(c1)OCCO2 (stereo not given)	?	27µM*	?	2.2µM*	26%	?
CC(C)C(C)NC(=O)COc1ccc(Sc2ccc(OCC(=O)NC(C)C(C)C)cc2)cc1 (stereo not given)	8.2µM*	-6%	-11%	-17%	-53%	-4%
O=C(CCS(=O)(=O)c1ccccc1)NC12CC3CC(CC(C3)C1)C2	?	12µM*	3.2µM*	3.5µM*	?	9.2µM*
C/C=C\C=C/C(=O)Nc1cccc(C2=NOC3(C2)C[C@H](C(N)=O)N(C(=O)c2ccc(OC)cc2)C3)c1 (stereo not given in full)	14%	15µM*	2%	-2%	·	5%
COc1ccc(/C=C/c2cc(C(F)(F)F)[nH]c(=O)n2)cc1OC	3%	?	-5%	-1%	·	1%
COc1ccc(CNc2nc3ccccc3n2Cc2ccc(Cl)cc2)cc1OC	-13%	2%	-1%	-8%	-84%	0%
CSc1ncccc1C(=O)OCC(=O)c1cccs1	2%	19µM*	-4%	-2%	5%	0%
C(C#CCCCCCCCCC[n+]1ccccc1)#CCCCCCCCCC[n+]1ccccc1	18µM*	5%	-33%	-34%	·	-9%
Cc1ccc2c(cnn2C(=O)CCCC(=O)NCc2cccc(F)c2)c1	?	?	-1%	17%	·	3%
O=C(CNCc1ccccc1)NC1C2CC3CC(C2)CC1C3 (stereo not given)	?	?	8%	14%	·	4%
CN(C)c1nc(Nc2ccccc2)nc(N(C)C)n1	?	-12%	4%	8%	-11%	-6%
O=C1c2oc3ccc(Cl)cc3c(=O)c2C(c2cccnc2)N1Cc1ccco1 (stereo not given)	12%	-2%	-10%	-3%	4%	0%
Cc1ccc(NC(=O)C2CCN(S(=O)(=O)c3cccc4nonc34)CC2)nc1	21µM*	-1%	-1%	5%	·	-13%
CCNC(=S)N(CCc1ccc(OC)c(OC)c1)Cc1cc2cc(OC)ccc2[nH]c1=O	?	-13%	-2%	-1%	·	-4%
SMILES	ELG1 DNA repair	FLuc counter	NPC1 prom act	Rab9 promoter act	SMN2 splice enh	ELG1 genotox
c1cn2cc(-c3ccc4c(c3)OCO4)nc2s1	?	1.9µM*	0.45µM*	0.63µM*	13µM*	?
Cc1sc2nc3ccc(N4CCCCC4)nn3c(=O)c2c1C	?	8.5µM*	?	?	-17%	-1%
COC(=O)C1=C(C)NC2=C(C(=O)CC(C)(C)C2)C1c1cnn(C)c1C (stereo not given)	-3%	-2%	-5%	-9%	-3%	1%
COc1ccc(C(=O)COC(=O)c2ccco2)cc1	?	1.1µM*	?	3%	12%	?
Cc1nc(Cl)sc1C(=O)Nc1ccccc1Cl	1%	-16%	0%	-1%	·	3%
S=C(Nc1ccc2c(c1)OCCO2)Nc1ccc2c(c1)OCO2	?	17µM*	?	4µM*	?	?
COc1ccc(C#Cc2ccc3c(=O)c4ccccc4n(C)c3c2)cc1	12%	-17%	-2%	-1%	·	-4%
COC(=O)c1ccc(Cn2nnc3c(=O)[nH]c(C4CCCN(S(=O)(=O)c5ccccc5Cl)C4)nc32)cc1 (stereo not given)	?	-1%	1%	-4%	4%	-15%
COc1ccc(NC(=O)C2CCCN(c3nccc(C)n3)C2)cc1 (stereo not given)	-3%	-1%	-1%	-10%	-8%	1%
Cc1cccc(NC(=O)CSc2nnc(CNC(=O)c3ccc(S(=O)(=O)N(C)C)cc3)n2-c2ccc(F)cc2)c1	-5%	-1%	-3%	-1%	-7%	0%
NC(=O)C1CCN(C(=O)COc2ccc3ccccc3c2Br)CC1	18%	-19%	-1%	1%	·	-4%
Cc1nc2ccccn2c1C(=O)N=Nc1c(O)n(CCC(C)C)c2ccccc12	9.2µM*	1%	-9%	-3%	-75%	-16%
Nc1ccc(C(=O)N/N=C/c2ccc(N3CCOCC3)s2)cc1	11%	·	·	·	·	-1%
CC(C)(C)C1CCC(OC(=O)c2cncc(Br)c2)CC1 (stereo not given)	1%	7.6µM*	?	1.8µM*	-38%	?
O=C(NC1CCN(C(=O)NCc2ccccc2)CC1)c1ccc(F)cc1	8%	0%	-4%	-8%	·	2%
CCCCOCC(O)CCc1n[nH]c(=S)n1-c1ccccc1 (stereo not given)	-17%	-2%	4%	-1%	·	1%
COc1ccc(OC)c(NC(=O)Nc2nnc(N3CCC(C)CC3)s2)c1	8%	24µM*	0%	-3%	-10%	3%
O=c1cc(N2CCCCC2)c(-c2ccccc2)nn1Cc1ccccc1Cl	0%	2%	-3%	1%	-14%	-7%
Cc1cc(C)nc(NC2=NCC(=O)N2c2cc(Cl)cc(Cl)c2)n1	7%	1%	13%	8%	?	2%
